The source made the active and inactive calls. No stated cut-off is given here; in the data, active means remaining activity below about 50%; inactive means the rest.
Biological target: Phospholipase D1 (Homo sapiens) (UniProt Q13393)
Assay: PLD1 inhibitors in cells, Calu-1 cells, single concentration (AID 602144);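 further: tested at 200 nM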
Conditions: cellular PLD1 activity, stronger effect = lower value

Phospholipase D1 (Homo sapiens), sequence (Q13393 whole entry, looked up): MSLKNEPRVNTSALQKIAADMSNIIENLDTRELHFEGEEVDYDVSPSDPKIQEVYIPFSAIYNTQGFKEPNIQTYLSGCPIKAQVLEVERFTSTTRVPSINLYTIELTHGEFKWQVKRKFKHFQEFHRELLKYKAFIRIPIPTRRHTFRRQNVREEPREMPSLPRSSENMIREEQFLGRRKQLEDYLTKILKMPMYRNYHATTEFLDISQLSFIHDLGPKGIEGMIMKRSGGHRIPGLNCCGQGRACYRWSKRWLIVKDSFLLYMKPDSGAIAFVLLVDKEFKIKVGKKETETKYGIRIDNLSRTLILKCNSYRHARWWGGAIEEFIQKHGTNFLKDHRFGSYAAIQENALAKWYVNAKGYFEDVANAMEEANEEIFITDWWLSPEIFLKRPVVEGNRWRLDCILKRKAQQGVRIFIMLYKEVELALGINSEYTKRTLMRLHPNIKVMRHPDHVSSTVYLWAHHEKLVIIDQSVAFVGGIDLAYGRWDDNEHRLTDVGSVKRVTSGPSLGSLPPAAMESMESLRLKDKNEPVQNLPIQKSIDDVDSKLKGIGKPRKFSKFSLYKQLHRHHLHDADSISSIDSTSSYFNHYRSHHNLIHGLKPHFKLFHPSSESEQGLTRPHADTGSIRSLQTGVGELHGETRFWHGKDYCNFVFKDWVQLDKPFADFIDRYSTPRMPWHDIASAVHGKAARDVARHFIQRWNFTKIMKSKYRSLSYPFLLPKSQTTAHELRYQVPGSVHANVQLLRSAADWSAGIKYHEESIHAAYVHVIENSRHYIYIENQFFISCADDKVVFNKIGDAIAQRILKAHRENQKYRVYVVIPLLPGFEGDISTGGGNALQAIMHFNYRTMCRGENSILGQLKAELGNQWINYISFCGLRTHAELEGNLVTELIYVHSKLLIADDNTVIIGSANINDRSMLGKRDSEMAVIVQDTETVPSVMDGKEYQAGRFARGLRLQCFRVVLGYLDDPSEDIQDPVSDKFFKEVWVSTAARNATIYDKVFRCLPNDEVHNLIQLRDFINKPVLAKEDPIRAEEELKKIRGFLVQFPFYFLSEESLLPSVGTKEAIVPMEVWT
Phospholipase D1 (Homo sapiens), sequence (Q13393 whole entry, looked up): as above

Structure (SMILES) | remaining activity
O=C1c2ccccc2C(=O)N1CCCNc1ccc2ccccc2c1 | 145% (inactive)
C[C@@H](CN1CCC2(CC1)CCN(C)C2=O)NC(=O)c1cnc2ccccc2c1 | 127% (inactive)
O=C(NCCN1CCC(n2c(=O)[nH]c3cc(Cl)ccc32)CC1)c1ccc(Cl)cc1 | 7.16% (active)
O=C(c1ccc(Cl)cc1)N1CCC2(CC1)C(=O)NCN2c1ccccc1 | 102% (inactive)
O=c1[nH]c2ccccc2n1C1CCN(CCNC(=S)Nc2ccccc2F)CC1 | 109% (inactive)
C[C@@H](CN1CCC2(CNCc3ccccc32)C1)NC(=O)c1ccc2ccccc2c1 (stereo partly specified) | 95.4% (inactive)
O=c1[nH]c2ccccc2n1C1CCN(CCNS(=O)(=O)c2ccc(F)cc2)CC1 | 129% (inactive)
Cc1ccc(NC(=S)NCCN2CCC(n3c(=O)[nH]c4ccccc43)CC2)cc1 | 152% (inactive)
Cn1c(C2CCN(CC3(N)CCCC3)CC2)nc2ccccc21 (tested in a mixture with another compound) | 95% (inactive)
CC1(C)[C@H]2CC[C@]1(CS(=O)(=O)NCCN1CCC(n3c(=O)[nH]c4ccccc43)CC1)C(=O)C2 | 121% (inactive)
C[C@@H](CN1CCC(n2c(=O)[nH]c3cc(Br)ccc32)CC1)NC(=O)c1ccc(F)cc1 | 16.1% (active)
O=C(NCCN1CCC2(CC1)CNCc1ccccc12)c1ccc2ccccc2c1 | 122% (inactive)
O=C(NCCN1CCC2(CC1)CNc1ccccc12)c1cnc2ccccc2c1 | 126% (inactive)
O=C(CCCN1CCC(O)(c2ccc(Cl)cc2)CC1)c1ccc(F)cc1 | 80.1% (inactive)
O=C(NCCN1CCC2(C=Cc3ccccc32)CC1)c1cnc2ccccc2c1 | 126% (inactive)
O=C1c2ccccc2C(=O)N1CCCNCc1ccccn1 | 175% (inactive)
O=c1[nH]c2ccccc2n1C1CCN(CCNS(=O)(=O)c2ccccc2C(F)(F)F)CC1 | 94.8% (inactive)
CCNC(=S)NCCN1CCC(n2c(=O)[nH]c3ccccc32)CC1 | 144% (inactive)

Structure (SMILES) | remaining activity
CC(C(=O)NCCN1CCC(n2c(=O)[nH]c3ccccc32)CC1)(c1ccccc1)c1ccccc1 | 104% (inactive)
CC(C)[C@@H](CN1CCC(n2c(=O)[nH]c3ccccc32)CC1)NC(=O)[C@@H]1C[C@H]1c1ccccc1 | 82.9% (inactive)
C[C@@H](CN1CCC(n2c(=O)[nH]c3ccccc32)CC1)NC(=O)c1cc2ccccc2[nH]1 | 8.14% (active)
C[C@@H](CN1CCC(n2c(=O)[nH]c3ccccc32)CC1)NC(=O)CSc1ccccc1 | 48.1% (active)
O=C1c2ccccc2C(=O)N1CCCN1CCC(n2c(=O)[nH]c3ccccc32)CC1 | 76.2% (inactive)
O=C(NCCN1CCC(n2c(=O)[nH]c3ccccc32)CC1)N1c2ccccc2C=Cc2ccccc21 | 92.3% (inactive)
C[C@@H](CN1CC=C(n2c(=O)[nH]c3ccccc32)CC1)NC(=O)[C@H]1C[C@@H]1c1ccccc1 | 15.7% (active)
COc1cccc(N2CCN(CCNC(=O)c3ccc(Cl)cc3)CC2)c1 | 96.1% (inactive)
C[C@H](N)CN1CCC(c2nc3ccccc3n2C)CC1 (tested in a mixture with another compound) | 88.8% (inactive)
O=C(NCCN1CCC(n2c(=O)[nH]c3cc(I)ccc32)CC1)c1ccc(Cl)cc1 | 15.6% (active)
CCCCS(=O)(=O)NCCN1CCC(n2c(=O)[nH]c3ccccc32)CC1 | 124% (inactive)
CN(C)c1cccc2c(S(=O)(=O)NCCN3CCC(n4c(=O)[nH]c5ccccc54)CC3)cccc12 | 127% (inactive)
O=C(C1C[C@@H]1c1ccccc1)N1CCC(n2c(=O)[nH]c3cc(Cl)ccc32)CC1 (stereo partly specified) | 89.8% (inactive)
C[C@@H](CN1CCC(n2c(=O)[nH]c3ccc(F)cc32)CC1)NC(=O)c1ccc(Cl)cc1 | 17.7% (active)
C[C@@H](CN1CCC(n2c(=O)[nH]c3ccccc32)CC1)NC(=O)c1ccc(F)c(F)c1 | 21.3% (active)
O=C(c1ccc2ccccc2c1)N1CCC2(CC1)C(=O)NCN2c1ccccc1 | 113% (inactive)
C[C@@H](CN1CCC2(C=Cc3ccccc32)CC1)NC(=O)[C@H]1C[C@@H]1c1ccccc1 | 126% (inactive)
C[C@@H](CN1CCC(n2c(=O)[nH]c3ccccc32)CC1)NC(=O)c1cc2ccccc2s1 | 28% (active)

— PubChem BioAssay AID602144 (Vanderbilt Specialized Chemistry Center, 2011)
